Consider 47 molecules from PubChem BioAssay AID504332 (National Center for Advancing Translational Sciences (NCATS), 2011).

In all, about 350,000 compounds went through this assay and about 31,000 (8.9%) were called active. A call without a number means that no potency is given here. Not shown: some 15% with an inconclusive outcome. This excerpt belongs to a sample that is enriched for actives. A number with no mark means an inactive call. The call rests on the fitted dose curve; in most records, active means well fitted inhibition curve with a large enough effect; inconclusive means small, poorly fitted or top-dose-only effect; inactive means no such curve, though single readings can be large or run the other way.
Potency means the concentration at half of the fitted maximal effect.

Histone-lysine N-methyltransferase EHMT2 (Homo sapiens), sequence (Q96KQ7 913-1193 limits assumed): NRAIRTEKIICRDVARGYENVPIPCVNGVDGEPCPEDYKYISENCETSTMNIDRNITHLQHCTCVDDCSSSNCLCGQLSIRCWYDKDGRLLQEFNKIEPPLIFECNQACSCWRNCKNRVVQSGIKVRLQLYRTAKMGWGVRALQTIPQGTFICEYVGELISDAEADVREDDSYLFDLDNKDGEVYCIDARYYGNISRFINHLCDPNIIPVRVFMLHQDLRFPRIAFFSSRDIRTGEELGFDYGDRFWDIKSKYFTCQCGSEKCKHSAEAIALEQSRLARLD

The target in this test is Histone-lysine N-methyltransferase EHMT2 (Homo sapiens) (UniProt Q96KQ7). As to the kind of experiment: qHTS Assay for Inhibitors of Histone Lysine Methyltransferase G9a. Further: nearly all actives have a fitted effect of over 75% in size. The note with it: G9a H3K9 monomethylation, AlphaScreen, 2 h; series mostly up to 59 µM. The source says:
Methylated lysines, on the N-terminal tails of histone proteins serve as epigenetic markers to recruit factors that can then modify local chromatin structure to lead to functional consequences. G9a and other members of the SUV39 family of the SET domain-containing superfamily of histone lysine methyltransferases (HMT) have been identified to specifically methylate Lys9 of histone H3 (H3K9). G9a catalyzes the mono- and di-methylation of H3K9 in mammalian euchromatic regions, where the resulting H3K9me2 is indicative of transcriptional repression. […] The inhibition of G9a will result in transcriptional activation and work synergistically with DNA methyltransferase and histone deacetylase inhibitors, to kill cancer cells. This qHTS assay for identification of G9a inhibitors is a chemiluminescence based AlphaScreen (PerkinElmer). Methylation of biotinylated-histone peptide is measured through specific antibody-based detection, in conjunction with streptavidin-coated donor and anti-IgG antibody-coated acceptor beads. The method is particularly well suited for detection of inhibitors acting by the desired histone peptide competitive mechanism and is applicable to testing other HMTs. Although AlphaScreen has significant advantages with its utility in a variety of epigenetic target assays, the primary screening data provided in this deposition should be used with caution due to the prevalence of screening artifacts. An AlphaScreen counterscreen is highly recommended to be run against any putative actives to eliminate non specific artifacts. Alternatively, one can use other AlphaScreen assays in PubChem to filter out promiscuous hits. Quinn et al. A chemiluminescence-based method for identification of histone lysine methyltransferase inhibitors. Mol Biosyst 6(5): 782-8. 2010. PMID: 20567762 [2] Baell,Holloway. New substructure filters for removal of pan assay interference compounds (PAINS) from screening libraries and for their exclusion in bioassays. J Med Chem. 53(7):2719-40. 2010. PMID: 20131845 NIH Molecular Libraries Probe Production Network [MLPCN] NIH Chemical Genomics Center [NCGC] Structural Genomics Consortium (SGC) NIH Grant: 5U54 MH084681-02
To each well of a 1,536w plate, 2ul of HMT enzyme (final 20nM) were added, using a nanoliter dispenser. The G9a- and GLP-inhibitor BIX-01294 (CID: 25150857) are used as an intraplate control, with a 16-point titration in duplicate. A Kalypsys pin-tool transferred 23nl of library compound solution in DMSO to each well. Following a 15 min incubation of enzyme with compounds at room temperature, 1ul mixture of b-H3K9 peptide substrate (final 500nM) and SAM cofactor (final 20uM) were added. Reactions were allowed to proceed at room temperature for 2 hours. Methylated b-H3K9 peptide product was detected with 0.5 ug/mL rabbit polyclonal anti-monomethyl histone H3K9 antibody (Abcam Inc., Cambridge, MA) and 20 ug/mL each streptavidin-coated donor and anti-rabbit IgG acceptor AlphaScreen beads. Antibody and beads were added in a 1ul dispense, for a final volume of 4ul, and plates were incubated, protected from the light, for 10 min at room temperature. Microplates were then read on an EnVision multilabel plate reader using the 1,536 plate HTS AlphaScreen aperture (excitation time 80 ms, measurement time 240 ms).
With `Nc1cc(C(F)(F)F)ccc1N1CCOCC1`, the Potency is 50.1 µM (active).

Regarding `COc1cccc(CN2CCc3nc(SCC(=O)Nc4ccccc4)[nH]c(=O)c3C2)c1`, the Potency entry was “inactive”.

As to `CCCN(CCC)S(=O)(=O)c1ccc(C(=O)Nc2sc3c(c2C(=O)OC)CCN(CC)C3)cc1`, the Potency entry was “inactive”.

Turning to `Cc1ccc(S(=O)(=O)C(C#N)c2nc3ccccc3nc2N2CCCC2)cc1C` (configuration not stated), the Potency is 2.82 µM (active).

Regarding `CN(C)c1cccc(C(=O)Nc2nc3ccc(S(=O)(=O)NC(C)(C)C)cc3s2)c1`, the Potency result is “inactive”.

Turning to `CCN1CCN(c2ccc(S(=O)(=O)N3CCCCC3)cc2NC(=O)Cc2c(Cl)cccc2Cl)CC1`, the Potency entry is “inactive”.

`O=C(Nc1nnc(CCOCCOCCc2nnc(NC(=O)c3ccco3)s2)s1)c1ccco1`: the Potency is 14.1 µM (active).

Take `CC1CCCN(c2nc3c(S(=O)(=O)c4ccc(C(C)C)cc4)nnn3c3ccsc23)C1` (configuration not stated): the Potency result was “inactive”.

On to `CCOC(=O)Cn1c(CN(Cc2ccccc2)Cc2ccccc2)nc2c1c(=O)[nH]c(=O)n2C`, for which the Potency entry is “inactive”.

Consider `Cc1nnc(C)n1-c1ccc(C(=O)Nc2cccc(Br)c2)cc1`, for which the Potency entry is “inactive”.

As to `Cc1ccc(Oc2c(C(F)(F)F)oc3c(CN4CCCCC4)c(O)ccc3c2=O)cc1`, the Potency entry was “inactive”.

On to `CCOc1ccccc1C(=O)NC1(C(F)(F)F)C(=O)Nc2c1c(=O)[nH]c(=O)n2-c1ccc(F)cc1` (configuration not stated), for which the Potency result was “inactive”.

Take `CC(=O)CC[C@@H](C)O[C@@H]1OC(C)[C@H](O)CC1O` (some centres not stated): the activity, negative = inhibition was 14.8% [at 2.33 µM].

Take `COc1cc(NC(=O)Cn2nc(-c3ccc(C)c(C)c3)ccc2=O)cc(OC)c1`: the Potency entry is “inactive”.

Regarding `CC(=O)Nc1ccc(S(=O)(=O)N2CCN(c3ccc([N+](=O)[O-])c(NCCN4CCOCC4)c3)CC2)cc1`, the Potency was 70.8 µM (active).

`Cc1ccc(CN(Cc2cccnc2)C(=S)Nc2cc(Cl)ccc2C)cc1`: the Potency entry is “inactive”.

In the case of `CC(=O)Nc1ccc(NC(=O)c2cc3sccc3n2Cc2ccc(F)cc2)cc1`, the Potency result was “inactive”.

As to `Cc1ccc(C2NC(C(=O)O)CS2)cc1` (configuration not stated), the Potency was 31.6 µM (active).

For `CC1=C(C(=O)OCC(C)C)C(c2ccc(OCc3ccccc3)cc2)N2C(=O)CCSC2=N1` (configuration not stated), the Potency entry is “inactive”.

For `COc1ccc([C@H]2CC(=O)C=C(c3ccc(OC(F)(F)F)cc3)C2)cc1OC`, the activity, negative = inhibition was -10% [at 2.33 µM].

With `CC(C)NC(=O)NC(=O)CSc1nnc(-c2ccccc2F)n1N`, the Potency result was “inactive”.

In the case of `COc1ccc(N2CC(C(=O)NCCS(=O)(=O)N3CCN(c4ccccc4)CC3)CC2=O)cc1` (configuration not stated), the Potency result is “inactive”.

With `CCC(=O)N(Cc1cc2ccccc2[nH]c1=O)c1ccc(OC)cc1`, the activity, negative = inhibition is 3.58% [at 102 µM].

Take `c1ccc(C(c2ccccc2)N2CCN(Cc3nnnn3C3CCCCC3)CC2)cc1`: the Potency entry was “inactive”.

With `Cc1cc(C)c(NC(=O)c2cc3sc(Cl)cc3n2C)c(C)c1`, the Potency result is “inactive”.

Consider `CNS(=O)(=O)c1cccc(C(=O)OCCCC(=O)c2ccccc2)c1`, for which the activity, negative = inhibition is -6.99% [at 12.7 µM].

For `COc1cc(C2C(C(=O)c3ccc(C)o3)=C(O)C(=O)N2Cc2cccnc2)ccc1O` (configuration not stated), the Potency entry was “inactive”.

In the case of `Cc1ccc(C(=O)N/C(=C\c2cn(S(=O)(=O)N(C)C)c3ccccc23)C(=O)N2CCCC2)cc1`, the Potency result is “inactive”.

Consider `COc1cc(/C=N/n2c(C)n[nH]c2=S)ccc1OCc1ccccc1`, for which the Potency is 2.24 µM (active).

Turning to `Cc1ccc(Cl)cc1NC(=O)CN1CCN(S(=O)(=O)N2CCOCC2)CC1`, the Potency result was “inactive”.

As for `O=C(Nc1ccc(F)cc1F)c1ccc2c(=O)n3c(nc2c1)CCCCC3`, the Potency result was “inactive”.

Take `COC(=O)c1ccc(Cn2c(SCC(=O)N(C)c3ccccc3)nc3ccccc32)cc1`: the activity, negative = inhibition is -1.12% [at 12.7 µM].

On to `Fc1ccc(/C=N/n2c(COc3ccccc3)n[nH]c2=S)cc1`, for which the Potency is 1.58 µM (active).

`COc1ccccc1C1C(C(=O)N2CCCCC2)=C(C)Nc2nc3ccccc3n21` (configuration not stated): the Potency result was “inactive”.

With `COc1ccc(NC(=O)CN(C)C(=O)CC2CCCCC2)cc1`, the Potency entry was “inactive”.

As for `CCOC(=O)CN1C(C(=O)c2ccccc2)=C(OC(=O)C(C)(C)C)c2ccccc2S1(=O)=O`, the Potency entry is “inactive”.

On to `Cc1ccc(S(=O)(=O)N2CCCC(C(=O)N3CCN(C)CC3)C2)cc1` (configuration not stated), for which the Potency is 10 µM (active).

`Cn1ccc(=Nc2ccc(NC(=O)c3ccc(N=c4ccn(C)c5ccc([N+](=O)[O-])cc45)cc3)cc2)cc1`: the Potency is 15.8 µM (active).

In the case of `O=C(NNC(=O)c1ccc(-n2cncn2)c([N+](=O)[O-])c1)c1ccccc1`, the activity, negative = inhibition is 14.9% [at 12.7 µM].

With `S=c1[nH]nc(/C=C/c2ccccc2)o1`, the Potency was 22.4 µM (active).

Take `O=C(NC(=O)c1ccccc1)NC(=O)c1ccccc1`: the Potency entry is “inactive”.

Turning to `Cc1ccc(OCC(O)CN2CCN(CC(O)COc3ccc(C)cc3Cl)CC2)c(Cl)c1` (configuration not stated), the activity, negative = inhibition is 23.1% [at 102 µM].

Regarding `O=C(Nc1ccn(Cc2ccccc2)n1)c1cccc(F)c1`, the Potency entry is “inactive”.

With `O=C(NCCc1csc(-c2ccc(C(F)(F)F)cc2)n1)C(=O)Nc1ccc(F)c(Cl)c1`, the Potency entry was “inactive”.

For the molecule `COc1ccc2nc(SCc3ccccc3)nc(C)c2c1`, the Potency entry is “inactive”.

Consider `C/C(=C\C(=O)c1ccccc1)Nc1cccc(O)c1`, for which the Potency is 50.1 µM (active).

`Cc1ccc(C)c(S(=O)(=O)c2nnn3c2nc(N2CCOCC2)c2sccc23)c1`: the Potency result was “inactive”.
